# Test results from PubChem BioAssay (NCATS).
# Values without a mark were called inactive. Results filed as inconclusive are left out. Where a call stands in place of a potency, no number is given. Calls of active or inactive are those of the source. The call rests on the fitted dose curve; in most records, active means well fitted curve in the direction sought with a large enough effect; inconclusive means small, poorly fitted or top-dose-only effect, or another doubt; inactive means no such curve, though single readings can be large; an effect the other way counts as inactive or inconclusive.
# Test system: not listed separately
# Assay: Primary fluorescence-based thiol-reactive (MSTI) qHTS assay for identification of artifact compounds. (AID 1845221);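 further: thiol-reactive compounds lower the probe fluorescence signal; nearly all actives have a fitted effect of over 65% in size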
# Conditions: MSTI thiol-reactivity probe, 1 h; series mostly up to 53.8 µM
# In short: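 A multi-concentration qHTS design tested compounds against 4 uM MSTI, pH 7.4 phosphate-buffered saline. Plates were protected from light for 1 h at room temperature before imaging fluorescence.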
row,Structure (SMILES),Potency
1,N[C@@H](CC(=O)N1CCn2c(nnc2C(F)(F)F)C1)Cc1[nH]nc2c(F)c(F)ccc12,inactive
2,COC(=O)C1=CO[C@@H](O[C@@H]2O[C@H](CO)[C@@H](O)[C@H](O)[C@H]2O)[C@@H]2[C@@H](C)[C@@H](O)C[C@H]12,inactive
3,CCn1cc(C2=NOC(C(=O)Nc3c(C)n(C)n(-c4ccccc4)c3=O)C2)c(C)n1 (centres undefined),inactive
4,CCC(NC(=O)CC(NC(=O)C(CO)NC(=O)C(CC)NC(=O)c1ccc[nH]1)c1ccccc1)C(=O)O (centres undefined),inactive
5,CC(C)=CCCC1(C)Oc2cc3c(c4c2C2C(O4)C(C)(O)CCC21)CN(C(CCC(=O)O)C(=O)O)C3=O (centres undefined),inactive
6,O=S(=O)(Nc1ccc(C(O)(C(F)(F)F)C(F)(F)F)cc1)c1cccs1,inactive

# Test system: Nanoluciferase (engineered Oplophorus gracilirostris luciferase)
# Assay: Primary Nanoluciferase (NLuc) qHTS assay for identification of artifact compounds. (AID 1845222)
# Conditions: NLuc-conditioned medium, Nano-Glo luminescence, 5 min; series mostly up to 54.1 µM
# In short: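 Compounds are pinned into diluted (1:55) conditioned medium of NLuc-expressing S16 cells and held 15 min at room temperature protected from light. Nano-Glo substrate follows, and luminescence is read 5 min later.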
Structure (SMILES),Potency,"activity, negative = inhibition"
CCCC(N[C@@H](C)C(=O)N1[C@H](C(=O)O)C[C@@H]2CCCC[C@@H]21)C(=O)OCC (some centres undefined),inactive,
O=C(O)CCc1cccc(O[C@@H]2O[C@H](CO)[C@@H](O)[C@H](O)[C@H]2O)c1O,inactive,
CCOC(=O)c1ccnc(CNCC(=O)N(CC)CCN(C)C)c1,inactive,
CC(=O)O[C@@H]1[C@H](O[C@@H]2OC[C@](O)(CO)[C@H]2O)[C@@H](O[C@@H]2O[C@@H](C)[C@H](O)[C@@H](O)[C@H]2O)[C@H](OC(=O)[C@]23CCC(C)(C)C[C@H]2C2=CCC4[C@@]5(C)C[C@H](O)[C@H](O[C@@H]6O[C@H](C(=O)O)[C@@H](O)[C@H](O)[C@H]6O)[C@@](C)(C(=O)O)C5CC[C@@]4(C)[C@]2(C)CC3)O[C@@H]1C (some centres undefined),,2.83% [at 11.6 µM]
CC1(C)OC(=O)C(OCC2CC2)=C1c1ccc(S(C)(=O)=O)cc1,inactive,
CC(=O)O[C@H]1CC[C@@]2(CI)C(=CC[C@@H]3[C@@H]2CC[C@]2(C)[C@@H]([C@H](C)CCCC(C)C)CC[C@@H]32)C1,,-1.76% [at 11.6 µM]
c1ccc(Cc2ncc3c(n2)CCNCC3)cc1,inactive,
CC[C@H](/C=C/[C@@H](C)[C@H]1CC[C@H]2[C@@H]3CC=C4C[C@@H](O)CC[C@]4(C)[C@H]3CC[C@]12C)C(C)C,,1.22% [at 6.45 µM]
O=C(/C=C/c1ccc(O)cc1)OCC1=C[C@@H](O)[C@@H]2C=CO[C@@H](O[C@@H]3O[C@H](CO)[C@@H](O)[C@H](O)[C@H]3O)[C@H]12,inactive,
C=CC(C)(O)CC/C=C(\C)C(=O)OCC1OC(OC2CCC3(C)C(CCC4(C)C3CC=C3C5CC(C)(C)C(O)CC5(C(=O)O)CCC34C)C2(C)C)C(O)C(OC2OC(CO)C(O)C(OC3OC(CO)C(O)C(OC4OC(COC5OC(CO)C(O)C(O)C5O)C(O)C(O)C4O)C3O)C2O)C1O (centres undefined),,4.87% [at 11.6 µM]
CC1=C(CC(=O)O)c2cc(F)ccc2C1=Cc1ccc(S(C)(=O)=O)cc1,inactive,
CC1(C)CC[C@]2(C(=O)O[C@@H]3O[C@H](CO)[C@@H](O)[C@H](O)[C@H]3O)CC[C@]3(C)C(=CCC4[C@@]5(C)C[C@@H](O)[C@H](O)C(CO)(CO)C5CC[C@]43C)C2[C@@H]1O (some centres undefined),inactive,
NS(=O)(=O)NCCNc1nonc1C(=Nc1ccc(F)c(Br)c1)NO,inactive,
COc1cc(CCc2ccccc2)c(C(=O)O)c2c1CC(C(C)(C)O)O2 (centres undefined),inactive,
C[C@@H]1CC[C@]2(C)C3(C)CC[C@@]2(OC3=O)[C@@]12C[C@H](c1ccoc1)OC2=O,inactive,
COC(=O)CC[C@@H](C)[C@H]1CC[C@H]2[C@@H]3CC(=O)[C@H]4C[C@H](OC(C)=O)CC[C@]4(C)[C@H]3CC[C@]12C,inactive,
C[C@@H]1O[C@@H](O[C@H]2[C@H](OC(=O)C34CCC5(C)C(=CCC6C7(C)CC(O)C(O[C@@H]8O[C@H](C(=O)O)[C@@H](O)[C@H](O)[C@H]8O)C(C)(C(=O)O)C7CCC65C)C3CC(C)(C)CC4O)O[C@H](C)[C@@H](O)[C@@H]2O)[C@H](O)[C@@H](O[C@@H]2OC[C@](O)(CO)[C@H]2O[C@@H]2O[C@H](CO)[C@@H](O)[C@H](O)[C@H]2O)[C@H]1O (some centres undefined),,0% [at 11.6 µM]
CC1(O)CCC2C(C(=O)O)=COC(OC3OC(CO)C(O)C(O)C3OC(=O)/C=C/c3ccc(O)cc3)C21 (centres undefined),inactive,
C[C@@H]1O[C@@H](OC[C@H]2O[C@@H](OCCc3ccccc3)[C@H](O)[C@@H](O)[C@@H]2O)[C@H](O)[C@H](O)[C@H]1O,inactive,

Structure (SMILES),Potency,"activity, negative = inhibition"
C[C@@H]1CCC2C(C)(C)[C@H](O)CC[C@]2(C)[C@@]12Cc1c(O)cc3c(c1O2)CN(CCO)C3=O (some centres undefined),inactive,
O=C(C1CC1)N1CC[C@@H](Cc2n[nH]c(=O)n2-c2ccc(-c3ccc4occc4c3)cc2)C1,inactive,
C=C1CC[C@H]2[C@@](C)(CCC[C@@]2(C)C(=O)O)[C@@H]1CCC(C)CCO (some centres undefined),inactive,
COc1ccc(C(O[C@@H]2O[C@H](CO)[C@@H](O)[C@H](O)[C@H]2O)C(CO)Oc2ccc(/C=C/CO)cc2OC)cc1O (some centres undefined),inactive,
C[C@@H]1C[C@H](O)/C=C/[C@H](O)[C@@H](O)CC(=O)O1,inactive,
C=C(C)C1CC2(CO)C(=CC1=O)CCC(O)C2C (centres undefined),inactive,
C[C@@H]1O[C@@H](O[C@@H]2[C@@H](O)[C@H](O[C@@H]3[C@@H](O)[C@@H](O)[C@H](O[C@H]4[C@H](OC(=O)[C@]56CCC(C)(C)C[C@H]5C5=CCC7[C@@]8(C)C[C@H](O)[C@H](O[C@@H]9O[C@@H](C)[C@H](O)[C@@H](O)[C@H]9O)[C@@](C)(CO)C8CC[C@@]7(C)[C@]5(C)C[C@H]6O)O[C@H](C)[C@H](O)[C@@H]4O)O[C@H]3C)OC[C@H]2O)[C@H](O)[C@H](O)[C@H]1O (some centres undefined),,4.95% [at 11.6 µM]
C=C1CCC2C(C)(C)C(O)CCC2(C)C1CCC(C)CCOC(=O)CCC(=O)O (centres undefined),inactive,
OCc1ccccc1O[C@@H]1O[C@H](CO)[C@@H](O)[C@H](O)[C@H]1O,inactive,
COc1cc(CC(COC2OC(CO)C(O)C(O)C2O)c2cc(/C=C/CO)cc(OC)c2O)ccc1O (centres undefined),inactive,
CC(/C=C/C1(O)C2(C)COC1(C)CC(=O)C2)O[C@@H]1O[C@H](CO)[C@@H](O)[C@H](O)[C@H]1O (some centres undefined),inactive,
CN1C(=O)c2ccccc2-n2c(nc3ccccc3c2=O)[C@@]12O[C@H]2c1ccccc1,inactive,
CC1OC(OC2C(C)OC(OC3C(OC(=O)/C=C/c4ccc(O)cc4)C(CO)OC(OC4(COC(=O)/C=C/c5ccc(O)cc5)OC(CO)C(O)C4O)C3OC3OCC(O)(CO)C3O)C(O)C2O)C(O)C(O)C1O (centres undefined),,0.249% [at 11.6 µM]
N[C@@H](CC(=O)N1CCn2c(nnc2C(F)(F)F)C1)Cc1[nH]nc2c(F)c(F)ccc12,inactive,
COC(=O)C1=CO[C@@H](O[C@@H]2O[C@H](CO)[C@@H](O)[C@H](O)[C@H]2O)[C@@H]2[C@@H](C)[C@@H](O)C[C@H]12,inactive,
CCn1cc(C2=NOC(C(=O)Nc3c(C)n(C)n(-c4ccccc4)c3=O)C2)c(C)n1 (centres undefined),inactive,
CCC(NC(=O)CC(NC(=O)C(CO)NC(=O)C(CC)NC(=O)c1ccc[nH]1)c1ccccc1)C(=O)O (centres undefined),inactive,
CC(C)=CCCC1(C)Oc2cc3c(c4c2C2C(O4)C(C)(O)CCC21)CN(C(CCC(=O)O)C(=O)O)C3=O (centres undefined),inactive,
O=S(=O)(Nc1ccc(C(O)(C(F)(F)F)C(F)(F)F)cc1)c1cccs1,inactive,
